This passage reports outcome and AC50 results from PubChem BioAssay (EPA / NIEHS).

Several values for one entry are separate records, joined by “and”; a condition that tells them apart may be missing. Identical values can stand only once. A structure can be active in one record and inactive in another. Activity calls are given as the source filed them. Rule for the calls: active = hit-call score of the fitted dose curve at least 0.9, where 1 is the maximum; inactive = score below 0.9.

The AC50 is the midpoint of the concentration-response curve, whichever way the signal moves.

Read-out in this assay: Cyclin Dependent Kinase Inhibitor 1A (CDKN1A), CDKN1A (gene 1026)
The assay is described as follows: LTEA_HepaRG_CDKN1A: Life Technologies and Expression Analysis (LTEA) Assay for Cyclin Dependent Kinase Inhibitor 1A (CDKN1A) using HepaRG (AID 2283450). The following applies: mRNA level, 48 h; actives raise or lower the signal. On the procedure:
LTEA_HepaRG is a cell based, multiplexed-readout assay that uses HepaRG, a human liver cell line, with measurements taken at 48 hours after chemical dosing on a 96-well plate.LTEA_HepaRG_CDKN1A is one of 102 assay component(s) measured in the LTEA HepaRG cell culture assay. It is a marker of Cell proliferation, survival, death.Data from the assay component LTEA_HepaRG_CDKN1A was analyzed into 1 endpoint. This assay endpoint, LTEA_HepaRG_CDKN1A, was analyzed with bidirectional fitting relative to DMSO as the negative control and baseline of activity. Using a type of inducible reporter, measures of mRNA induction for gain or loss-of-signal activity can be used to understand regulation of transcription factor activity. To generalize the intended target to other relatable targets, this assay endpoint is annotated to the cell cycle intended target family, where the subfamily is Cell proliferation, survival, death.
A total of 1060 chemcials from the ToxCast library were tested in eight-point concentration-response experiments. Cell culture and cytotoxicity assays were conducted at Thermo Fisher Scientific's Custom Services facility (Madison, WI). A single lot of human HepaRG cells (Thermo Fisher Scientific, Frederick, MD) was used for the cell culture experiments. 96-well format collagen type I coated plates of human HepaRG cells were prepared using established methods. Briefly, cryopreserved HepaRG cells were thawed, plated at a density of approximately 100,000 cells/well in HepaRG Thaw, Plate, and General Purpose media (HPRG770, Thermo Fisher Scientific), and incubated for 48 hours. 0.5% DMSO was selected as vehicle control to balance the requisite need of DMSO in HepaRG cultures to maintain differentiation (for example, baseline metabolism, proportions of hepatocytes vs. cholangiocytes), while enabling further hepatic receptor pathway activation (for example, PXR and CAR) in response to chemical exposure. 48 hours after plating, the culture medium was replaced with HepaRG Serum-Free Incudtion Media. Cells were exposed to each test chemical in duplicate and maintained in CO2 incubators for another 48 hours. Chemical plates were thawed to room temperature and 200x concentrations of treatment groups were prepared. 8-point conentration-reponse curves were made with the highest exposure at 100 uM, followed by half-log dilutions, all in 0.5% DMSO. Each test plate contained variouse controls, induction positive controls (1mM phenobarbital), cytotoxicity positive controls ([…] aflatoxin B1), vehicle controls (0.5% DMSO), and total lysis controls (0.5% DMSO). Cell morphology images were taken using an Essen IncuCyte FLR automated microscope, with six 96-well plates imaged in about 24 minutes. Images were captured and exported and JPEG files. Spent culture media was transfered to black-well plates for the LDH assay, and remaining media was sorted at -80 C for later use. Cells were treated with RLT buffer and frozen until shipped for gene expression analysis. Total RNA was isolated from the cell suspension in 75 uL of Buffer RLT (Qiagen, Germantown, MD 20874) by Quintiles/Expression Analysis (Durham, NC) using a custom isolation procedure. Total RNA from each plate well was transferred to a preamplification plate. Fluidigm's 96.96 Dynamic ArrayTM (Fluidigm, Amsterdam, the Netherlands) technology was used for gene expression analyses by quantitative reverse transcription polymerase chain reaction (qRT-PCR, performed by Quintiles/Expression Analysis, Durham, NC)89. Standard TaqManTM Assays (Applied Biosystems/ThermoFisher Scientific, Foster City, CA) were used to assess the expression of 93 genes selected based on their selectivity and sensitivity to important hepatic receptors known to be modulated by environmental chemicals; importance in human hepatocyte functionality; and hepatotoxicity. […]
Turning to `Cc1ccc(-c2c(Cl)nc(C#N)n2S(=O)(=O)N(C)C)cc1`, the molecule was called inactive.

Take `N#Cc1cc(Br)c(O)c(Br)c1`: the AC50 is 10.1 µM (active).

`CCOP(=S)(OCC)SCn1c(=O)oc2cc(Cl)ccc21`: the call was inactive. Take `CC1COC(Cn2cncn2)(c2ccc(Oc3ccc(Cl)cc3)cc2Cl)O1` (stereo not given): the concentration at half-maximal activity (AC50) is 12.7 µM (active). With `CCNc1nc(Cl)nc(NCC)n1`, the call was inactive. The same measure, in the same setting: to `CNC(=S)S` belongs “inactive”; to `COP(N)(=O)SC` (stereo not given), “inactive”.

On to `COC(=O)c1ccccc1C(=O)OC`, for which the molecule was classed as inactive.

With `O=C(Nc1ccccc1)Nc1ccnc(Cl)c1`, the concentration at half-maximal activity (AC50) is 50 µM (active). The same measure, in the same setting: to `N#Cc1nn(-c2c(Cl)cc(C(F)(F)F)cc2Cl)c(N)c1S(=O)C(F)(F)F` (stereo not given) belongs 32.5 µM (active). With `CCOC(=O)CC(SP(=S)(OC)OC)C(=O)OCC` (stereo not given), the molecule was classed as inactive. With `CN(C)C(=S)SSC(=S)N(C)C`, the molecule was classed as inactive. Consider `COc1ccc(C(c2ccc(OC)cc2)C(Cl)(Cl)Cl)cc1`, for which the result was inactive.

Consider `OC(c1ccc(Cl)cc1)(c1cncnc1)c1ccccc1Cl` (stereo not given), for which the half-maximal activity concentration (AC50) was 70.5 µM (active).

Regarding `COC(=O)C(C)Oc1ccc(Oc2ccc(Cl)cc2Cl)cc1` (stereo not given), the call was inactive. The same measure, in the same setting: the same measure for `CCOC(=O)C(Cl)Cc1cc(-n2nc(C)n(C(F)F)c2=O)c(F)cc1Cl` (stereo not given): “inactive”; for `Cc1c(F)c(F)c(COC(=O)C2C(/C=C(\Cl)C(F)(F)F)C2(C)C)c(F)c1F` (stereo not given): “inactive”.

`CCCC1COC(Cn2cncn2)(c2ccc(Cl)cc2Cl)O1` (stereo not given): the AC50 is 33.2 µM (active).

As for `C=CC1(C)OC(=O)N(c2cc(Cl)cc(Cl)c2)C1=O` (stereo not given), the molecule was classed as inactive. For the molecule `CCCCNC(=O)OCC#CI`, the outcome was inactive. As to `CCNc1nc(Cl)nc(NC(C)C)n1`, the molecule was called inactive. The same measure, in the same setting: to `COC(=O)C=C(C)OP(=O)(OC)OC` belongs “inactive”; to `CC(C)C1(C)N=C(c2nc3ccccc3cc2C(=O)O)NC1=O` (stereo not given), “inactive”. In the case of `C#CCOS(=O)OC1CCCCC1Oc1ccc(C(C)(C)C)cc1` (stereo not given), the AC50 is 12.9 µM (active).

Take `CCON=C(CC)C1=C(O)CC(c2c(C)cc(C)cc2C)CC1=O` (stereo not given): the molecule was classed as inactive.

As for `CS/C(C)=N/OC(=O)N(C)SN(C)C(=O)O/N=C(\C)SC`, the molecule was called inactive. Regarding `O=C(O)COc1nc(Cl)c(Cl)cc1Cl`, the outcome was inactive. Turning to `CO/C=C(/C(=O)OC)c1ccccc1Oc1cc(Oc2ccccc2C#N)ncn1`, the AC50 is 79.5 µM (active) and 78.9 µM (active).

Turning to `CCCCC(CC)COC(=O)c1ccccc1C(=O)OCC(CC)CCCC` (stereo not given), the result was inactive.

On to `CC(C)Oc1cc(-n2nc(C(C)(C)C)oc2=O)c(Cl)cc1Cl`, for which the AC50 is 84.1 µM (active).

With `C=CCC1=C(C)[C@@H](OC(=O)[C@@H]2[C@@H](C=C(C)C)C2(C)C)CC1=O`, the outcome was inactive. Still for that read-out and setting: the same measure for `C=CCC1=C(C)C(OC(=O)C2C(C=C(C)C)C2(C)C)CC1=O` (stereo not given): “inactive”. Take `N#CC(CCc1ccc(Cl)cc1)(Cn1cncn1)c1ccccc1` (stereo not given): the half-maximal activity concentration (AC50) is 60.9 µM (active). On to `CCc1nn(C)c(C(=O)NCc2ccc(C(C)(C)C)cc2)c1Cl`, for which the AC50 is 3.24 µM (active). As to `COP(=S)(OC)Oc1nc(Cl)c(Cl)cc1Cl`, the molecule was called inactive.

Turning to `Oc1ccccc1-c1ccccc1`, the molecule was called inactive. For the molecule `CCCN(CCC)c1c([N+](=O)[O-])cc(S(N)(=O)=O)cc1[N+](=O)[O-]`, the outcome was inactive and the half-maximal activity concentration (AC50) is 96.1 µM (active).

As to `CCCCNC(=O)n1c(NC(=O)OC)nc2ccccc21`, the call was inactive. Take `CC1=C(C(=O)Nc2ccccc2)SCCO1`: the result was inactive.
